Results with a measured potency or affinity are listed apart. The source made the active and inactive calls. No cut-off is given here; in the data, nearly all actives have IC50 up to about 0.98 µM.
biological target: Calcium-dependent protein kinase 1 (Plasmodium falciparum (isolate 3D7)) (UniProt P62344); test: PfCDPK1 kinase inhibitors, biochemical, TCAMS library (AID 1159585); conditions: recombinant PfCDPK1, Kinase-Glo ATP depletion luminescence;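 note: inhibitors leave more ATP so luminescence rises with inhibition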
Sequence (P62344 whole entry, looked up): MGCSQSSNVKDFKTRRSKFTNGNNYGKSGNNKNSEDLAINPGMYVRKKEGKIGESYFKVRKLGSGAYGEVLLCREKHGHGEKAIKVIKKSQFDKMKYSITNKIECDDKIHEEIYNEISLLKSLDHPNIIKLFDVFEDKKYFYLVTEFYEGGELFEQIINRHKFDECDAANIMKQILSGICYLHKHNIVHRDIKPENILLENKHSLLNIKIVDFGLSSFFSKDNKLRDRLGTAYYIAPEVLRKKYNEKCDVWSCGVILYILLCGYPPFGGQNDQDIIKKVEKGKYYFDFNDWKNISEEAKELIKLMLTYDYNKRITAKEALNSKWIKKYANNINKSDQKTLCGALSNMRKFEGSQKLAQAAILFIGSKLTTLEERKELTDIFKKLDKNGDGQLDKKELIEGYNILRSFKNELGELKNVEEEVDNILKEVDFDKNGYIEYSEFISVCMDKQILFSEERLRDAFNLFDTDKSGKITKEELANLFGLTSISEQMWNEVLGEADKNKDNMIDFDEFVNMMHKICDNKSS

outcome, inactive:
OCCCCCCNc1ccnc2[nH]c3ccc(I)cc3c12
COc1cccc2cc(C(=O)N[C@@H](CC(C)C)C(=O)N[C@H](/C=N/N3C(=O)CN(Cc4ccccc4)C3=O)CCc3ccccc3)oc12
O=C(Cn1c2ccccc2c(=O)c2ccc(Cl)cc21)Nc1ccc(C(F)(F)F)cc1
CCc1cc([C@H]2O[C@@H](n3cnc4c(NCC(c5ccccc5)c5ccccc5)nc(NCCNc5ccccn5)nc43)[C@H](O)[C@@H]2O)on1
O=S(=O)(NCCN1CCCC1)c1ccc(-c2cccc(CNC3Cc4ccccc4C3)c2)cc1F
O=C(Cn1c(=O)oc2ccccc21)N1CCC(n2c(=O)n(CCCN3CCOCC3)c3ccccc32)CC1
Cc1cccc(NC(=O)c2cnc(N3CCN(c4ccncc4)CC3)c(Cl)c2)c1
COc1ccc2nc(C)cc(NN=Cc3ccccc3)c2c1
CN(C)S(=O)(=O)c1ccc(Nc2nc(NCCC3C=NC=N3)nc3cc[nH]c(=O)c23)cc1 (centres undefined)
O=C(/C=C/c1ccc(C(F)(F)F)cc1)NCCCCCN1CCN(C(=O)Nc2ccc(Cl)cc2)CC1
Cc1cc(N[C@@H](Cc2ccccc2)C(=O)NCc2cccc(F)c2)nc(NCCOc2ccccc2)n1
Cc1cc(C)c(O)c(-c2cc(C(=O)Nc3ccc(S(=O)(=O)N4CC(C)OC(C)C4)cc3)[nH]n2)c1 (centres undefined)
Oc1ccc(Nc2nc(NCC3CCCO3)c3ccccc3n2)cc1 (centres undefined)
CCOC(=O)c1cn(CC)c2cc(O[C@H]3CCN(C(=O)OC(C)(C)C)C3)ccc2c1=O

— PubChem BioAssay
